# Assay outcomes deposited in PubChem BioAssay by Broad Institute.
# Only a selection was taken, and hits are over-represented in it overall.
# YB-1 expr inh – YB-1 expression inhibition | U2OS, qRT-PCR YB-1 vs CDIP delta delta Cp, 16 h; active compounds read high; zero = DMSO, each unit about twofold | delta delta Cp (YB-1 minus CDIP) (no concentration beside the values) | 0.37% of 30,000 active;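 active = delta delta Cp rounded down to an integer at or above 3, about 3 SD of DMSO wells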;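 also: higher means less YB-1 transcript or more CDIP transcript relative to DMSO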
# An asterisk follows results filed as active.
SMILES,YB-1 expr inh
C[C@@H]1O[C@@H](O[C@H]2[C@H](O)[C@@H](O)[C@H](O[C@@H]3C=C4CC[C@@H]5C(CC[C@]6(C)[C@@H](c7ccc(=O)oc7)CC[C@]56O)[C@@]4(C)CC3)O[C@@H]2CO)[C@H](O)[C@H](O)[C@H]1O (stereo partly specified),-0.4
O=C1CC=C2C3CC4N(CCC45c4ccccc4N1C25)C/C3=C/CO (stereo unspecified),10*
CC[C@@H]1/C=C\C=C\C[C@H](C)C(O)[C@](C)(O)C(=O)[C@H](C)C(O)[C@H](C)C(=O)[C@H](C)[C@@H](O)[C@H](C)/C=C/C(=O)O[C@H]2[C@@H](C)[C@@H](CC1)O[C@@]1(CC[C@@H](C)[C@@H](C[C@H](C)O)O1)[C@@H]2C (stereo partly specified),-0.57
CC(C)c1cc2c(cc1O)[C@@]1(C)C[C@@H](O)CC(C)(C)C1CC2 (stereo partly specified),4.5*
C[C@]12CC[C@H](O)C[C@H]1CC[C@@H]1[C@@H]2CC[C@]2(C)[C@@H](c3ccc(=O)oc3)CC[C@]12O,-0.034
CC(C)c1cc2c(cc1O)[C@@]1(C)C[C@@H](O)CC(C)(CO)C1CC2 (stereo partly specified),-0.14
Fc1ccc(C(OCCN2CCN(CCCc3ccccc3)CC2)c2ccc(F)cc2)cc1,0.82
C/C1=C/C(=O)O[C@@H]2C[C@@H](CC[C@H](C)/C=C\CC1)O[C@@](O)([C@@H]1CSC(=O)N1)C2,0.042
C[C@@H]1O[C@@H](OC2CCC3(C)C4CCC5(C)C(C6=CC(=O)OC6)CCC5(O)C4CC[C@H]3C2)[C@H](O)[C@H](O)[C@H]1O (stereo partly specified),2.1
COc1ccc(Cl)cc1NC1=NCC(C)S1 (stereo unspecified),10*
CO[C@H]1[C@H](O)[C@H](O[C@H]2CC[C@]3(C)C4CC[C@]5(C)[C@H](C6=CC(=O)OC6)CC[C@]5(O)C4CC[C@@H]3C2)O[C@@H](C)[C@@H]1O[C@@H]1O[C@H](CO[C@@H]2O[C@H](CO)[C@@H](O)[C@H](O)[C@H]2O)[C@@H](O)[C@H](O)[C@H]1O (stereo partly specified),-0.089
c1ccc(CCCN2CCN(CCOC(c3ccccc3)c3ccccc3)CC2)cc1,22*
